An excerpt weighted towards active compounds, which were near 19% of everything screened.
HT1080 IDH1KD tx: kills HT-1080 cells with IDH1 knockdown. 360,000 tested, 2% active. Potency, µM (titrated, usually from 46.1 µM), inactives show at the top dose activity, negative = toxicity, most hits filed as cytotoxic. AID 686971. HT-1080 IDH1 knockdown viability, ATP luminescence, 48 h;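 further: potency means the concentration at half of the fitted maximal effect; 0% = DMSO wells and -100% = cell-free medium wells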
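Viability of IDH1-knockdown HT-1080 fibrosarcoma cells was assessed by CellTiter-Glo after 48 h at 37 °C with titrated compound; concentration-effect curves were classified by fit quality and response size.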
DT40 TDP1 no CPT: qHTS for Inhibitors of human tyrosyl-DNA phosphodiesterase 1 (TDP1): qHTS in cells in absence of CPT | DT40 Tdp1-/- hTDP1 cells, no CPT, ATP luminescence, 48 h | Potency, µM (top dose mostly 46.2 µM), without a hit: top-dose activity change, negative = growth inhibition, usual class: inhibitors | 420,000 tested, 15% active; further: potency means the concentration at half of the fitted maximal effect; nearly all actives have a fitted effect of over 55% in size
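Growth kinetics read by CellTiter-Glo luminescence after ≥48 hr at 37 °C. Cells: DT40 Tdp1-/- stably carrying human TDP1, 400 per well, compound exposure in the absence of CPT (DMSO vehicle).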
TDP1 cell CPT: DT40-hTDP1 cell growth loss with CPT; chicken DT40 Tdp1-/-;hTDP1 cells + 20 nM CPT, ATP luminescence, 48 h; 420,000 tested, 12% active; AID 686979; Potency, µM (highest dose often 46.2 µM), without a hit: top-dose activity change, negative = growth inhibition, usual class: inhibitors; further: potency means the concentration at half of the fitted maximal effect; nearly all actives have a fitted effect of over 55% in size
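Cell growth measured by CellTiter-Glo luminescence after a minimum 48 h, 37 C compound exposure with 20 nM CPT in Tdp1-knockout DT40 cells stably expressing hTDP1, seeded 400/well; qHTS titration format.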
HT1080NT lethal: kills 2HG-producing HT-1080-NT fibrosarcoma cells | HT-1080-NT fibrosarcoma viability, CellTiter-Glo ATP luminescence, 48 h | Potency, µM (highest dose often 46.1 µM), for inactives: at the top dose activity, negative = less viability, hits mostly cytotoxic | 360,000 tested, 1.6% active;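 further: NT is the 2HG producing partner of a matched IDH1 knockdown line; potency means the concentration at half of the fitted maximal effect; 0% = DMSO-treated cells and -100% = media-only wells without cells; nearly all actives have a fitted effect of over 55% in size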
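Compounds were tested in concentration-response format on HT-1080-NT cells for 48 hours at 37 degrees C. Cell viability came from CellTiter-Glo luminescence; curves were classified by r2, response magnitude and activity.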
IL-1B inflam inh: inhibitors of inflammasome signaling (IL-1 beta secretion); THP-1 LPS/ATP IL-1B secretion, AlphaLISA, 16 h; active compounds read low; AID 743279; 360,000 tested, 4.7% active; activity change, % at 57.5 µM; in the data active means activity change below about -50%; inconclusive means mostly about -30% to -49%
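THP-1 cells pretreated 1 hr with compounds (up to 57.5 uM final), then stimulated with LPS (250 ng/mL final) plus ATP (1.25 mM final); secreted IL-1B measured by AlphaLISA after 16 hr, decreased signal indicating inhibition.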
An asterisk follows results filed as active; ? = inconclusive; / = no result shown; [ ] = another dose, or the depositor's remark. Unless noted, the call rests on the fitted dose curve; in most records, active means well fitted curve in the direction sought with a large enough effect; inconclusive means small, poorly fitted or top-dose-only effect, or another doubt; inactive means no such curve, though single readings can be large; an effect the other way counts as inactive or inconclusive. Unless noted, on the % scale 0 is the no-effect control and ±100 the full control effect.

SMILES	HT1080 IDH1KD tx	DT40 TDP1 no CPT	TDP1 cell CPT	HT1080NT lethal	IL-1B inflam inh
CC(C)(C)S(=O)(=O)N1C[C@@H]2CC/C=C\C/C(c3ccccc3)=C\2[C@H]1CCO	-1%	?	?	0%	-1
Cc1ccc(CNC(=O)C2CCN(c3nc(C)cc(C)n3)CC2)cc1	?	-24%	-8%	24%	0
COC(=O)c1sccc1-c1ccc(/C=N/OC(=O)c2cccs2)o1	11%	-3%	45%	15%	12
COc1ccc2c(c1)c1c(c(=O)n(-c3ccc(OC)c(OC)c3)c(=O)n1CC(=O)N1CCCC1)n2C	/	-10%	-10%	/	/
COCCNC(=O)c1cc2c(c(-c3cccc(-c4cc5ccccc5o4)c3)n1)[C@@H](CCO)N(S(=O)C(C)(C)C)C2 (stereo not given in full)	?	?	16µM*	-12%	-19
CCOC(=O)c1ccc2c(c1)nc(SCc1cn3ccsc3n1)n2CC	-10%	16µM*	?	-13%	?
Cc1oc(-c2cccc(Br)c2)nc1Cn1c(SCc2cccc(F)c2)nc2cccnc21	/	21µM*	?	/	/
Cc1cccc(N(C)C(=O)c2coc(=O)c3ccccc23)c1	-3%	-20%	-8%	-1%	17
CC(=O)N/C(=C\c1ccccc1)C(=O)OCc1cc(C)ccc1C	15%	-2%	9%	11%	4
COc1ccc(S(=O)(=O)N2CCC(c3nnc(-c4ccccc4C)o3)CC2)c(OC)c1	/	6.5µM*	8.2µM*	/	/
Cc1c(CCNC(=O)c2ccc(Br)o2)sc2nc(-c3ccc(F)cc3)nn12	/	4.6µM*	12µM*	/	/
COC(=O)C1=C(C)NC(=O)NC1c1cn(-c2ccccc2)nc1-c1ccc(OC)c(Cl)c1 (stereo not given)	/	21µM*	?	/	/
O=C(C[C@@H]1C[C@H]2c3cc(NC(=O)c4cccnc4)ccc3O[C@H]2[C@H](CO)O1)NCc1ccc(Oc2ccccc2)cc1	?	5.8µM*	13µM*	?	75
Cc1ccc(C(=O)NCC(c2ccco2)N2CCc3ccccc32)cc1 (stereo not given)	-4%	13µM*	10µM*	-7%	?
COc1ccc2[nH]c3c(c2c1)CCN1C(=O)N([C@@H](C)C(=O)NC2CC2)C(=O)[C@]31C	-2%	?	-26%	2%	10
O=C1C(Cl)=C(NS(=O)(=O)c2ccc([N+](=O)[O-])cc2)C(=O)c2ccccc21	?	8.2µM*	10µM*	?	-102*
COC(=O)CNC(c1ccccc1)c1cc(Br)ccc1NC(=O)c1ccccc1 (stereo not given)	/	?	21µM*	/	/
O=C(COc1ccccc1)OCC(=O)c1ccc(S(=O)(=O)N2CCCCC2)cc1	14%	-1%	-8%	5%	27
COc1ccc(C(CCNCc2ccc(F)cc2)c2ccc(F)cc2)cc1 (stereo not given)	23µM*	?	?	?	-28
CC(=O)c1ccc(C(=O)N(Cc2cccnc2)c2nc3c(Cl)cccc3s2)cc1	/	?	26µM*	/	/
O=C(CNC(=O)c1ccccc1)Sc1ccccc1	-14%	18µM*	?	-13%	-29
Cc1cccc(-n2ncc3c(NCc4cccnc4)ncnc32)c1	-12%	?	?	-11%	-11
CCOc1ccc(S(=O)(=O)NCCC(=O)NCCc2ccc(C(C)C)cc2)cc1	-10%	?	?	5%	-11
Cc1ccc(S(=O)(=O)NC(CN2CCOCC2)=NCCNS(=O)(=O)c2ccccc2)cc1	22%	-17%	-20%	0%	-4
COc1cc(Cl)c(C)cc1NC(=O)C1CCN(c2nc3ccccc3n3cccc23)CC1	/	16µM*	?	/	/
SMILES	HT1080 IDH1KD tx	DT40 TDP1 no CPT	TDP1 cell CPT	HT1080NT lethal	IL-1B inflam inh
COC(=O)c1ccc(NC(=O)Nc2ccc(OC)cc2)cc1	-18%	?	?	10%	?
CC(C)OP(=O)(OC(C)C)C(NC(=O)c1ccccc1Br)C(N)=O (stereo not given)	-4%	1%	21%	26%	22
C[C@H](NC(=O)OC(C)(C)C)C(=O)c1ccco1	/	-4%	-2%	/	/
COc1ccccc1S(=O)(=O)Cc1ccc(C(=O)N2CCN(c3cccc(Cl)c3)CC2)o1	21µM*	5.8µM*	6.5µM*	?	14
COc1ccccc1N1CCN(CCCn2c(=S)[nH]c3ccccc3c2=O)CC1	-14%	9.2µM*	13µM*	-2%	-21
Cc1ccccc1NC(=O)c1ccc(F)c(S(=O)(=O)N(C)Cc2ccccc2)c1	/	21µM*	?	/	/
CC1CCN(C(=O)CN2C(=O)C(=O)N(C(C)C)C2=O)c2ccccc2S1 (stereo not given)	-2%	-4%	-8%	3%	-3
Cc1ccccc1CNC(=O)c1csc([C@@H]2C[C@H](O)[C@@H](CO)O2)n1	7%	-10%	-4%	20%	3
C=COC(=O)CSc1nc(-c2cccs2)ccc1C#N	3%	3%	-22%	0%	34
